# Measurements published in PubChem BioAssay (Tox21).
# Records with an inconclusive call do not appear. Where a call stands in place of a potency, no number is given. The source holds several records for some structures; these can differ, active in one and inactive in another. Active and inactive are the calls of the source. Unless noted, calls follow the shape of the dose curve; as a rule, active = well fitted curve in the direction sought with a large enough effect in the repeat runs; inconclusive = weak or mixed curves; inactive = no such curve, though single readings can be large; an effect the other way counts as inactive or inconclusive.
# Key:
# [1] = qHTS assay to identify small molecule agonists of the NFkB signaling pathway (AID 1159509; active = well fitted curve in the direction sought with a large enough effect in the signal ratio in the repeat runs, not every such curve was filed as active; the % refers to the signal ratio; also: series mostly up to about 61 µM)
# Method in brief: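 Beta-lactamase reporter assay run in quantitative high-throughput format on an NF-kB-responsive ME-180 line, with 5 hr compound treatment and a FRET-based blue/green fluorescence readout.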
# [2] = qHTS assay to identify small molecule agonists of the NFkB signaling pathway - cell viability counter screen (AID 1159515; calls by dose curve; also: series mostly up to about 61 µM; nearly all actives have a fitted effect of over 55% in size)
# Method in brief: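 ME-180 NFkB-bla cells, 2,000/well; overnight attach; compound 5 hr, 37 C/5% CO2; LiveBLAzer substrate 1.5 hr RT; then CellTiter-Glo in same wells, 30 min RT, luminescence read.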
# [3] = qHTS assay to identify small molecule agonists of the endoplasmic reticulum stress response signaling pathway (AID 1159516; active = well fitted activation curve with a large enough effect in the signal ratio in the repeat runs, not every such curve was filed as active; the % refers to the signal ratio)
# Method in brief: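 HeLa ESRE-bla reporter line; cpd 5 h, 37 C/5% CO2; LiveBLAzer B/G FRET substrate 2 h RT; ex 405, em 460/530 nm.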
# [4] = qHTS assay to identify small molecule agonists of the endoplasmic reticulum stress response signaling pathway - cell viability counter screen (AID 1159517; calls by dose curve;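 also: HeLa cells carrying an ER stress response element beta-lactamase reporter; series mostly up to about 61 µM; nearly all actives have a fitted effect of over 50% in size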)
# Method in brief: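 Steps: seed 1,500 ESRE-bla HeLa cells per well; incubate overnight at 37 C, 5% CO2; add compounds in DMSO for 5 hr; run FRET substrate 2 hr RT; add CellTiter-Glo, wait 30 min, read luminescence.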
# [5] = qHTS assay to identify small molecule antagonists of the retinoid-related orphan receptor gamma (ROR-gamma) signaling pathway - cell viability counter screen (AID 1159520); also: nearly all actives have a fitted effect of over 50% in size
# Method in brief: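 Tet-on ROR gamma CHO cells were given compounds for 2 hr, then doxycycline hyclate at 1 uM final, and incubated 16 hr at 37 C. Viability was measured as ATP content by CellTiter-Glo luminescence.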
# [6] = target: Nuclear receptor ROR-gamma (Homo sapiens) (UniProt P51449); assay: qHTS assay to identify small molecule antagonists of the retinoid-related orphan receptor gamma (ROR-gamma) signaling pathway (AID 1159521; also: nearly all actives have a fitted effect of over 50% in size; also: potency is read from the fitted curve at half-maximal effect)
# Method in brief: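 Decreased RORE-driven luciferase luminescence indicates antagonism. Tet-on RORγ CHO cells received compound, then 1 uM final doxycycline 2 h later; signal read after 16 h incubation.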
# [7] = qHTS assay to identify small molecule agonists of the AP-1 signaling pathway - cell viability counter screen (AID 1159525; calls by dose curve; also: nearly all actives have a fitted effect of over 55% in size; also: potency is read from the fitted curve at half-maximal effect)
# Method in brief: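 Same-well cytotoxicity counter screen of the Tox21 10K library in ME-180 cells. The readout is ATP-dependent luminescence after 5 h compound treatment. Data are normalised to DMSO and tetra n-octyl ammonium bromide controls.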
# [8] = qHTS assay to identify small molecule agonists of the AP-1 signaling pathway (AID 1159526; calls by dose curve)
# [9] = target: Retinoic acid receptor RXR-alpha (Homo sapiens) (UniProt P19793); assay: qHTS assay to identify small molecule agonists of the RXR signaling pathway (AID 1159527; calls by dose curve; also: nearly all actives have a fitted effect of over 35% in size)
# Method in brief: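 16 hr incubation of compound-treated RXR-alpha-UAS-bla HEK 293T cells (2% charcoal-stripped FBS, 37 C) preceded a 2 hr room-temperature LiveBLAzer FRET substrate step and blue/green fluorescence measurement.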
# [10] = qHTS assay to identify small molecule agonists of the RXR signaling pathway - cell viability counter screen (AID 1159529); also: nearly all actives have a fitted effect of over 50% in size; also: potency is read from the fitted curve at half-maximal effect
# Method in brief: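 In this parallel viability measure, GeneBLAzer RXR-alpha HEK 293T cells (2% charcoal-stripped FBS) were given a 5 hr preincubation, treated with compounds 16 hr at 37 C, and read by CellTiter-Glo luminescence.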
# [11] = qHTS assay to identify small molecule antagonists of the retinoid acid receptor (RAR) signaling pathway - cell viability counter screen (AID 1159551); also: nearly all actives have a fitted effect of over 35% in size
# Method in brief: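 C3RL4 RARE-luciferase line; cpds + retinol 1 uM final, 6 h, 37 C/5% CO2; CellTiter-Glo ATP luminescence, 30 min RT.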
# [12] = qHTS assay to identify small molecule antagonists of the retinoic acid receptor (RAR) signaling pathway (AID 1159552; also: nearly all actives have a fitted effect of over 50% in size)
# Method in brief: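 C3RL4 RARE-luc cells, overnight plating; retinol 1 uM final added right after compound; 6 hr 37 C; luciferase read at 30 min RT.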
# [13] = qHTS assay to identify small molecule agonists of the retinoic acid receptor (RAR) signaling pathway (AID 1159553)
# Method in brief: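 RARE-luc C3RL4 cells; overnight attachment 37 C/5% CO2; compound (DMSO) 6 hr; luciferase reagent, 30 min RT; luminescence read-out.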
# [14] = qHTS assay to identify small molecule antagonists of the estrogen related receptor (ERR) signaling pathway from Tox21 library - cell viability counter screen (AID 1224834); also: nearly all actives have a fitted effect of over 30% in size; also: potency is read from the fitted curve at half-maximal effect
# Method in brief: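 Multiplexed viability counter screen in ERR cells: 17.5 h compound exposure at 37 C, CellTiter-Fluor added, 30 min at 37 C/5% CO2, fluorescence read.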
# Chain of Retinoic acid receptor RXR-alpha (Homo sapiens) (P19793 whole entry, looked up): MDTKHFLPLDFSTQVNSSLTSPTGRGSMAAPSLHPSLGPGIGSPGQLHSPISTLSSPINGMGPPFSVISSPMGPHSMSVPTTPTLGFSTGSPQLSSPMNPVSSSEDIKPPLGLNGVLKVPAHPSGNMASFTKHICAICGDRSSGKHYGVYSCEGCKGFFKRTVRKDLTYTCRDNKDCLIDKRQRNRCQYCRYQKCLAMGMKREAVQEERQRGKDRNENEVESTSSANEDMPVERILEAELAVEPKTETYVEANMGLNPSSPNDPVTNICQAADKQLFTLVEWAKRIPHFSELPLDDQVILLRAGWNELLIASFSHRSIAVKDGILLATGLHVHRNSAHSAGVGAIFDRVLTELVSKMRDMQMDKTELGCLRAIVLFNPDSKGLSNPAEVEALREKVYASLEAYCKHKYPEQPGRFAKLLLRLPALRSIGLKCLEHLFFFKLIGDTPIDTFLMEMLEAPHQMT
SMILES,outcome [1],outcome [2],outcome [3],Potency [4],Potency [5],Potency [6],Potency [7],Potency [8],Potency [9],Potency [10],Potency [11],Potency [12],Potency [13],Potency [14]
CCCCCCC(C)(C)S,inactive,inactive,inactive,inactive,inactive,inactive,inactive,inactive,inactive,inactive,inactive,inactive,inactive,inactive
CCCCC(CC)COC(C)=O (stereo not drawn),inactive,inactive,inactive,inactive,inactive,inactive,inactive,inactive,inactive,inactive,inactive,inactive,inactive,inactive
C[C@@H](O)[C@H]1C(=O)N2C(C(=O)O)=C(S[C@@H]3CN[C@H](C(=O)N(C)C)C3)[C@H](C)[C@H]12,inactive,inactive,inactive,inactive,inactive,inactive,inactive,inactive,inactive,inactive,inactive,inactive,inactive,inactive
CCCCC(CC)C(=O)OCCOCCOCCOC(=O)C(CC)CCCC (stereo not drawn),inactive,inactive,inactive,inactive,inactive,inactive,inactive,inactive,inactive,inactive,inactive,inactive,inactive,inactive
CCCCCCCCCCCCOCC1CO1 (stereo not drawn),inactive,inactive,inactive,inactive,inactive,inactive,inactive,inactive,inactive,inactive,inactive,inactive,inactive,inactive
CCCCC(CC)COC(=O)/C=C\C(=O)OCC(CC)CCCC (stereo not drawn),inactive,inactive,inactive,inactive,inactive,inactive,inactive,inactive,inactive,inactive,inactive,inactive,inactive,inactive
C=C(C#N)C(=O)OCC,inactive,inactive,inactive,inactive,inactive,inactive,inactive,inactive,inactive,inactive,inactive,inactive,inactive,inactive
O=[N+]([O-])c1cccc(Cl)c1,inactive,inactive,inactive,inactive,inactive,inactive,inactive,inactive,inactive,inactive,inactive,inactive,inactive,inactive
O=C(Cl)c1c(Cl)c(Cl)c(C(=O)Cl)c(Cl)c1Cl,inactive,inactive,inactive,inactive,inactive,inactive,inactive,inactive,inactive,inactive,inactive,inactive,inactive,inactive
COCC(=O)O,inactive,inactive,inactive,inactive,inactive,inactive,inactive,inactive,inactive,inactive,inactive,inactive,inactive,inactive
O=Nc1ccc(O)cc1,inactive,inactive,inactive,inactive,inactive,inactive,inactive,inactive,inactive,inactive,inactive,inactive,inactive,inactive
COC(=O)c1ccc(C(=O)OC)cc1,inactive,inactive,inactive,inactive,inactive,1.96 µM (active) and inactive,12.5 µM (active) and inactive,inactive,inactive,15.7 µM (active) and inactive,inactive,inactive,inactive,24.7 µM (active) and inactive
Cn1c([N+](=O)[O-])cnc1COC(N)=O,inactive,inactive,inactive,inactive,inactive,inactive,inactive,inactive,inactive,inactive,inactive,inactive,inactive,inactive
CC(C)(C)C1CCC(O)CC1 (stereo not drawn),inactive,inactive,inactive,inactive,inactive,inactive,inactive,inactive,inactive,inactive,inactive,inactive,inactive,inactive
CC1Cc2ccccc2N1NC(=O)c1ccc(Cl)c(S(N)(=O)=O)c1 (stereo not drawn),inactive,inactive,inactive,inactive,inactive,inactive,inactive,inactive,inactive,inactive,inactive,inactive,inactive,inactive
c1ccc2[nH]cnc2c1,inactive,inactive,inactive,inactive,inactive,inactive,inactive,inactive,inactive,inactive,inactive,inactive,inactive,inactive
C[C@@H]1O[C@@H](OC[C@H]2O[C@@H](Oc3c(-c4ccc(O)c(O)c4)oc4cc(O)cc(O)c4c3=O)[C@H](O)[C@@H](O)[C@@H]2O)[C@H](O)[C@H](O)[C@H]1O,inactive,inactive,inactive,inactive,inactive,inactive,inactive,inactive,inactive,inactive,inactive,inactive,inactive,inactive
